Data: PubChem BioAssay (NCATS)
Inconclusive results are not listed. The source made the active and inactive calls. Calls follow the shape of the full dose curve. Starred links: 1 amine or outer side, 2 acyl side, 3 side chain; linkers in the order of their positions; H or OH if unused. Positions of bridges follow the written chain, without caps; N, C: chain ends. Non-standard residues stand in square brackets, D forms with d. Residues, ends and D or L forms follow the SMILES beside them. Chains are numbered I, II in the order given. ξ: configuration not given here. *: point of attachment. Actinocin(9to1) = Cc1c2oc3c(C)ccc(C(=O)[*:1])c3nc-2c(C(=O)[*:2])c(N)c1=O; Octanoyl(6-Me) = CCC(C)CCCCC(=O)*; ξThr(3R) = C[C@@H](O)C(N)C(=O)O; NMeV = CN[CH](C(=O)O)C(C)C; dDab = NCC[C@@H](N)C(=O)O; Dab = NCC[C@H](N)C(=O)O; Sar = CNCC(=O)O

Key:
[1] = qHTS drug screen for cell cycle checkpoint inhibitors in PARPi-resistant BRCA-mutant ovarian cancer cell lines. (AID 1963452); conditions: PEO1/OlaR viability, CellTiter-Glo luminescence, 96 h; for Z-AUC: stronger effect = lower value
In short: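 PEO1, PEO4 and PEO1/OlaR ovarian cancer cells, 600 per well, exposed 96 h at 37C to a dilution series. Viability read by CellTiter-Glo luminescence, normalized to DMSO and empty wells; activity summarized as Z-AUC.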

[2] = qHTS for identification of novel therapeutic agents for treatment of microphthalmiaassociated transcription factor (MiT) renal cell carcinoma (RCC) (AID 1963991); conditions: CellTiter-Glo, 48 h; for z-score: stronger effect = lower value
In short: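 Three TFE3-fusion RCC lines (UOK109, UOK124, UOK145), 500 cells/well in complete medium, were treated with MIPE 4.0 compounds for 48 hours at 37 C. Viability was by CellTiter-Glo luminescence, normalized to DMSO (100%) and empty wells (0%); curves fitted over 11 concentrations.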

[3] = measured here: PEO1 parental Z-AUC
[4] = TFE3-RCC UOK109 viability, measured here: UOK109 Z-AUC
[5] = TFE3-RCC viability, measured here: UOK124 Z-AUC
[6] = TFE3-RCC viability, measured here: UOK145 Z-AUC
Potency is read from the fitted curve at half-maximal effect.

Row | SMILES | Z-AUC [1] | Z-AUC [1, 3] | Z-AUC ([1]; measured here: PEO4 Z-AUC) | z-score [2, 4] | z-score [2, 5] | z-score [2, 6] | Potency [1] | Potency ([2]; TFE3-RCC UOK109 viability, active = Z-AUC below -0.8 in all three lines)
1 | Nc1cccc2c1C(=O)N(C1CCC(=O)NC1=O)C2=O (centres undefined) | -0.524 (inactive) | -0.0375 | -0.357 | 0.502 | 0.0802 | -0.491 | – | –
2 | Cc1ccccc1C(=O)Nc1ccc(C(=O)N2CCCC(O)c3cc(Cl)ccc32)c(C)c1 (centres undefined) | -0.543 (inactive) | -0.255 | 0.00137 | -0.031 | 0.501 | 0.525 | – | –
3 | C[C@H]1COc2c(N3CCN(C)CC3)c(F)cc3c(=O)c(C(=O)O)cn1c23 | -0.648 (inactive) | -0.279 | -0.579 | 1.28 | 0.967 | 1.39 | – | –
4 | O=C(c1ccc(F)cc1)N1CCC[C@H](c2nc(-c3ccc(F)cc3)no2)C1 | 1.14 (inactive) | 0.372 | 0.34 | 1.39 | 0.757 | 0.391 | – | –
5 | CC(Oc1ccc(O)cc1)(P(=O)(O)O)P(=O)(O)O | 0.474 (inactive) | 0.34 | 0.383 | 0.171 | 0.237 | 0.233 | – | –
6 | OC[C@H]1OC(O)C[C@@H](O)[C@H]1O (some centres undefined) | -0.67 (inactive) | -0.645 | -0.88 | 1.34 | 0.406 | -0.0329 | – | –
7 | O=C1c2cccc(O)c2C(=O)c2c(O)cc(CO)cc21 | 0.225 (inactive) | -0.222 | -0.301 | 0.181 | 0.143 | 0.0189 | – | –
8 | CCCCC(=O)O[C@]1(C(=O)CO)[C@@H](C)C[C@H]2[C@@H]3CCC4=CC(=O)C=C[C@]4(C)[C@@]3(F)[C@@H](O)C[C@@]21C | -0.479 (inactive) | 0.863 | 0.108 | -0.136 | 0.0594 | 0.664 | – | –
9 | O=C(CN1C(=O)C2(CCCC2)NC[C@H]1c1cc(F)cc(F)c1)Nc1ccc2c(c1)C[C@@]1(C2)C(=O)Nc2ncccc21 | 0.0664 (inactive) | -0.0432 | 0.449 | 1.1 | 0.765 | 1.18 | – | –
10 | CCC(C)CCCCC(=O)N[C@@H](CCN)C(=O)NC(C(=O)N[C@H](CCN)C(=O)N[C@@H]1CCNC(=O)C([C@@H](C)O)NC(=O)[C@@H](CCN)NC(=O)[C@@H](CCN)NC(=O)[C@@H](CC(C)C)NC(=O)[C@H](Cc2ccccc2)NC(=O)[C@H](CCN)NC1=O)[C@@H](C)O (stereo partly drawn) ({Octanoyl(6-Me)}-[Dab][ξThr(3R)][dDab][dDab][Dab]F[dL][dDab][dDab][ξThr(3R)]; lactam 4-C) | 1.19 (inactive) | 0.672 | 0.762 | 0.782 | 0.881 | 0.703 | – | –
11 | C=C(C)[C@@H]1CC[C@]2(C(=O)O)CC[C@]3(C)[C@H](CC[C@@H]4[C@@]5(C)CC[C@H](O)C(C)(C)[C@@H]5CC[C@]43C)[C@@H]12 | 1.23 (inactive) | 0.622 | 0.86 | 0.38 | 0.714 | 0.25 | – | –
12 | C=C(C)[C@@H]1CC[C@]2(C)CC[C@]3(C)[C@H](CC[C@@H]4[C@@]5(C)CC[C@H](O)C(C)(C)[C@H]5CC[C@]43C)[C@@H]12 | 1.12 (inactive) | 0.74 | 1.16 | 1.03 | 0.631 | 0.295 | – | –
13 | Cc1cc(O)c2c(c1)C(=O)c1cccc(O)c1C2=O | -0.855 (inactive) | 0.00192 | -0.281 | -0.138 | 0.712 | 0.0822 | – | –
14 | C=C[C@@H]1CN2CCC1C[C@H]2[C@H](O)c1ccnc2ccc(OC)cc12 (some centres undefined) | -0.116 (inactive) | 0.594 | 0.97 | 0.232 | 0.335 | 0.288 | – | –
15 | C#CCC(Cc1cnc2nc(N)nc(N)c2n1)c1ccc(C(=O)N[C@@H](CCC(=O)O)C(=O)O)cc1 (some centres undefined) | – | -2.32 | -1.96 | -1.2 | -2.51 | -2.95 | 7.8 nM (active) | 132 nM (active)
16 | Cc1c2oc3c(C)ccc(C(=O)NC4C(=O)NC(C(C)C)C(=O)N5CCCC5C(=O)N(C)CC(=O)N(C)C(C(C)C)C(=O)OC4C)c3nc-2c(C(=O)NC2C(=O)NC(C(C)C)C(=O)N3CCCC3C(=O)N(C)CC(=O)N(C)C(C(C)C)C(=O)OC2C)c(N)c1=O (centres undefined) (I: TVP[Sar][NMeV] / II: TVP[Sar][NMeV]; ester I:1-I:C, II:1-II:C; linker I:N-II:N via Actinocin(9to1); configuration not given here) | -0.322 (inactive) | -0.674 | -0.27 | -4.2 | -4.25 | -3.66 | – | –
17 | CC(C(C)N1CC(=O)NC(=O)C1)N1CC(=O)NC(=O)C1 (centres undefined) | 0.386 (inactive) | 0.374 | 0.397 | -0.243 | -1.76 | -0.193 | – | –
18 | O=C1NC(O)CCN1[C@@H]1O[C@H](CO)[C@H](O)[C@H]1O (some centres undefined) | -0.827 (inactive) | -1.1 | -1.36 | 0.896 | 0.732 | 0.58 | – | –
